Results filed as inconclusive are left out. A call without a number means that no potency is given here. Activity calls are given as the source filed them. Unless noted, the call rests on the fitted dose curve; in most records, active means well fitted curve in the direction sought with a large enough effect in the repeat runs; inconclusive means weak or mixed curves; inactive means no such curve, though single readings can be large; an effect the other way counts as inactive or inconclusive.
Tests used:
[1] = target: Luciferin 4-monooxygenase (Photinus pyralis) (UniProt P08659); experiment: qHTS assay to identify small molecule inhibitors of firefly luciferase (AID 1224835); further: nearly all actives have a fitted effect of over 25% in size; further: potency means the concentration at half of the fitted maximal effect; details: purified P. pyralis luciferase, luminescence inhibition; series mostly up to 115 µM
Summary of the method: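 Quantitative HTS format; KM concentrations of both substrates. Purified P. pyralis FLuc activity quantified from luminescence images.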

[2] = qHTS assay to identify small molecule agonists of the constitutive androstane receptor (CAR) signaling pathway - cell viability counter screen (AID 1224836); details: HepG2-CYP2B6-hCAR viability, CellTiter-Fluor, 23 h, PK11195 added to every well; series mostly up to 92.4 µM; further: nearly all actives have a fitted effect of over 45% in size
Summary of the method: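 Using CellTiter-Fluor, viability of HepG2 cells harbouring hCAR and CYP2B6-2.2kb was measured following 23 h incubation with a 15-concentration compound series plus PK11195 (0.75 uM final).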

[3] = qHTS assay to identify small molecule antagonists of the constitutive androstane receptor (CAR) signaling pathway - cell viability counter screen (AID 1224837); details: HepG2-CYP2B6-hCAR viability, CellTiter-Fluor, 23 h, co-treated with 50 nM CITCO; series mostly up to 92.4 µM; further: nearly all actives have a fitted effect of over 45% in size
Summary of the method: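 In quantitative HTS format, compounds at 15 concentrations were applied to HepG2 cells double-transfected with hCAR and CYP2B6-2.2kb under 50 nM CITCO stimulation; live-cell protease activity was read after 23 hr via CellTiter-Fluor.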

[4] = target: Nuclear receptor subfamily 1 group I member 3 (Homo sapiens) (UniProt Q14994); experiment: qHTS assay to identify small molecule antagonists of the constitutive androstane receptor (CAR) signaling pathway (AID 1224838); details: HepG2-CYP2B6-hCAR luciferase, CITCO-stimulated, 24 h; series mostly up to 92.4 µM; further: nearly all actives have a fitted effect of over 40% in size
Summary of the method: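 CITCO-stimulated (50 nM final) HepG2 cells stably transfected with hCAR and CYP2B6-2.2kb luciferase were exposed to compounds at 15 concentrations for 24 h at 37 C/5% CO2. A luciferase reagent was added and luminescence recorded after 30 min.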

[5] = target: Nuclear receptor subfamily 1 group I member 3 (Homo sapiens) (UniProt Q14994); experiment: qHTS assay to identify small molecule agonists of the constitutive androstane receptor (CAR) signaling pathway (AID 1224839); details: HepG2 hCAR CYP2B6-luciferase, agonist mode, 24 h; series mostly up to 92.4 µM; further: nearly all actives have a fitted effect of over 15% in size; further: potency means the concentration at half of the fitted maximal effect
Summary of the method: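 Double-stable HepG2 cells (hCAR, CYP2B6-2.2kb) seeded 4 h before compound addition. Exposure 24 h with 0.75 uM PK11195 final. Luciferase detected by ONE-Glo.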

[6] = qHTS assay to identify small molecule antagonists of the estrogen related receptor signaling pathway with the pleiotropic PPARgamma coactivator (PGC) from Tox21 10K library - cell viability counter screen (AID 1224840; active means well fitted cell-killing curve with a large enough effect in the repeat runs, not every such curve was filed as active; further: nearly all actives have a fitted effect of over 40% in size); details: PGC/ERR reporter cells viability, CellTiter-Fluor, 17.5 h; series mostly up to 92.4 µM
Summary of the method: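 Viability counter screen, PGC/ERR cells: 17.5 h compound exposure at 37 C, CellTiter-Fluor fluorescence endpoint.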

[7] = qHTS assay to identify small molecule antagonists of the estrogen related receptor signaling pathway with the pleiotropic PPARgamma coactivator (PGC) from Tox21 10K library (AID 1224841; call rule not given here; further: actives are mostly falling curves and most rising ones were filed inactive; nearly all actives have a fitted effect of over 50% in size); details: PGC/ERR reporter cell line, ONE-Glo luciferase, 18 h; series mostly up to 92.4 µM
Summary of the method: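 In the PGC/ERR line, DMSO solutions of test chemicals are pin-delivered to 2,000 cells/well six hours after dispensing. Following eighteen hours' incubation, One-Glo reagent is added and luminescence recorded.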

[8] = qHTS assay to identify small molecule agonists of the estrogen related receptor signaling pathway with the pleiotropic PPARgamma coactivator (PGC) from Tox21 10K library (AID 1224842); details: PGC/ERR reporter cell line, luciferase ONE-Glo, 18 h; series mostly up to 92.4 µM; further: nearly all actives have a fitted effect of over 15% in size
Summary of the method: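 PGC/ERR reporter cells (NTP line) were seeded 2,000 per well, rested 6 h at 37 C/5% CO2, then pin-dosed with compounds in DMSO for 18 h at 37 C; luciferase read by One-Glo luminescence after 30 min at room temperature.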

[9] = target: Thyrotropin receptor (Homo sapiens) (UniProt P16473); experiment: qHTS assay to identify small molecule agonists of the thyroid stimulating hormone receptor (TSHR) signaling pathway (AID 1224843; calls by dose curve; further: nearly all actives have a fitted effect of over 45% in size); details: TSHR-HEK293 cells, cAMP HTRF, agonist mode, 30 min; series mostly up to 92.4 µM
Summary of the method: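 Using 15 concentrations per compound in triplicate, cAMP production was monitored in TSHR-HEK293 cells after 30 min compound incubation at RT; HTRF reagents followed, with fluorescence intensity recorded after 1 h.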

[10] = qHTS assay to identify small molecule antagonists of the estrogen related receptor (ERR) signaling pathway from Tox21 library - cell viability counter screen (AID 1224834); details: ERR reporter cells viability, CellTiter-Fluor, 17.5 h; series mostly up to 92.4 µM; further: nearly all actives have a fitted effect of over 30% in size; further: potency means the concentration at half of the fitted maximal effect
Summary of the method: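 In this quantitative HTS format, ERR cells receive compounds in DMSO and are incubated for 17.5 h at 37 C. Live-cell protease activity is then detected with CellTiter-Fluor.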

Chain of Thyrotropin receptor (Homo sapiens) (P16473 whole entry, looked up): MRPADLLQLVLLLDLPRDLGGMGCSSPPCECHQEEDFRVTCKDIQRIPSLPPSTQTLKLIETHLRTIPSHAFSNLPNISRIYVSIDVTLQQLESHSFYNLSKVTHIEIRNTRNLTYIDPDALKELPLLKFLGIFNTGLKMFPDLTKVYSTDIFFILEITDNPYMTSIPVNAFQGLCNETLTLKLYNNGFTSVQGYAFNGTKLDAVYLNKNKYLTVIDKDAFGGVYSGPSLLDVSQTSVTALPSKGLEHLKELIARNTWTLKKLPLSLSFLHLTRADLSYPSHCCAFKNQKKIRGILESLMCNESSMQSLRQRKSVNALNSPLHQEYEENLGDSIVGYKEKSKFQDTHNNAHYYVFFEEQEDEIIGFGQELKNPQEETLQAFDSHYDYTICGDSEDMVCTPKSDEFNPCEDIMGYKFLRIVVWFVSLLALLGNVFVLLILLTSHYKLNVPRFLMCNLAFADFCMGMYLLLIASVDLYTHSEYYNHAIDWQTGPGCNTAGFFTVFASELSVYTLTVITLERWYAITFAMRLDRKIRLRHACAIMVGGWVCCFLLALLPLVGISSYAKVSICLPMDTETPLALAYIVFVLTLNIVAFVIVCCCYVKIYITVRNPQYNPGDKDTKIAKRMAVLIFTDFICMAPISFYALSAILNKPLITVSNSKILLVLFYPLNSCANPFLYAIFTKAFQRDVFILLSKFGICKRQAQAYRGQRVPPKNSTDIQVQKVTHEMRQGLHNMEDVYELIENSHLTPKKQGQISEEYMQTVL
Chain of Luciferin 4-monooxygenase (Photinus pyralis) (P08659 whole entry, looked up): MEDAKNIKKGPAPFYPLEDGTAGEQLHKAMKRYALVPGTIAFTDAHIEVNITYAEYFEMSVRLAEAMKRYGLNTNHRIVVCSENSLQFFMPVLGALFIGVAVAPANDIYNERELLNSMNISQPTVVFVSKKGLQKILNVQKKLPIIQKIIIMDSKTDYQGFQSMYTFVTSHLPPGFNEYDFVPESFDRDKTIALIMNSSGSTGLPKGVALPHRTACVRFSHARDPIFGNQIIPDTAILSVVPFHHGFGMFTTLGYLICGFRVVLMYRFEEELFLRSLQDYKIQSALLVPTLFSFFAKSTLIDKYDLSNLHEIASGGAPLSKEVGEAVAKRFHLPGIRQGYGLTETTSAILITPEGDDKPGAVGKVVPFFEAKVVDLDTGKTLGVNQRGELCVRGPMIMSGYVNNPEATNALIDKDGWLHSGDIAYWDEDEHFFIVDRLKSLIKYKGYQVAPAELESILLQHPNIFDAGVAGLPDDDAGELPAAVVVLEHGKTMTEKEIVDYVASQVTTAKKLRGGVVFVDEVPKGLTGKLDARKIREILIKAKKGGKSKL
Chain of Nuclear receptor subfamily 1 group I member 3 (Homo sapiens) (Q14994 whole entry, looked up): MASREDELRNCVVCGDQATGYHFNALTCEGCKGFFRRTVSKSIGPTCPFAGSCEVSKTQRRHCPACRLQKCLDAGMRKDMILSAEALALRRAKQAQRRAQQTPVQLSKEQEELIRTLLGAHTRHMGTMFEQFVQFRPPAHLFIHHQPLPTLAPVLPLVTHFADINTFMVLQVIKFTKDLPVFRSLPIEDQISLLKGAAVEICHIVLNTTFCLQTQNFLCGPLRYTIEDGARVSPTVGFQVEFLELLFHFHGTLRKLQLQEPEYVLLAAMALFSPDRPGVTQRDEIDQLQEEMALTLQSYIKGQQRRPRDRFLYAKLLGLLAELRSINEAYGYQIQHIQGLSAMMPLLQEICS

Cc1ccc(Nc2c(F)cccc2Cl)c(CC(=O)O)c1
Potency [1]: inactive | Potency [2]: inactive | Potency [3]: inactive | Potency [4]: inactive | Potency [5]: inactive | Potency [6]: inactive | Potency [7]: inactive | Potency [8]: inactive | Potency [9]: inactive

Cc1cccc(C)c1NC(=O)c1cc(S(N)(=O)=O)c(Cl)cc1O
Potency [10]: inactive | Potency [2]: inactive | Potency [3]: inactive | Potency [4]: inactive | Potency [5]: inactive | Potency [6]: inactive | Potency [9]: inactive

O=C(c1ccccc1)C1CCC1
Potency [1]: inactive | Potency [2]: inactive | Potency [3]: inactive | Potency [4]: inactive | Potency [5]: inactive | Potency [6]: inactive | Potency [9]: inactive

O=C(c1ccccc1)c1ccc(O)cc1
Potency [10]: 69.4 µM (active) | Potency [2]: inactive | Potency [3]: inactive | Potency [4]: inactive | Potency [6]: inactive | Potency [7]: inactive | Potency [8]: inactive | Potency [9]: inactive

CNS(=O)(=O)c1cc(C(=O)N2CCC(CCN3C4CCC3CC(n3c(C)nc5ccccc53)C4)(c3cccc(F)c3)CC2)c(Cl)cc1F (stereo not given)
Potency [10]: 13.7 µM (active) | Potency [1]: inactive | Potency [3]: inactive | Potency [9]: inactive

O=C1CC[C@@H](C(=O)O)N1
Potency [1]: inactive | Potency [2]: inactive | Potency [3]: inactive | Potency [4]: inactive | Potency [5]: inactive | Potency [6]: inactive | Potency [7]: inactive | Potency [8]: inactive | Potency [9]: inactive

CC(C)C(=O)OCCOc1ccccc1
Potency [1]: inactive | Potency [2]: inactive | Potency [3]: inactive | Potency [4]: inactive | Potency [5]: inactive | Potency [6]: inactive

CN=C(N)NC(=O)Nc1c(C)cccc1C
Potency [1]: inactive | Potency [2]: inactive | Potency [3]: inactive | Potency [4]: inactive | Potency [5]: inactive | Potency [6]: inactive | Potency [7]: inactive | Potency [8]: inactive | Potency [9]: inactive

c1ccc(CCCc2ccncc2)cc1
Potency [10]: inactive | Potency [2]: inactive | Potency [6]: inactive

CCCCCCCCCCCCCOS(=O)(=O)O
Potency [10]: inactive | Potency [2]: inactive | Potency [3]: inactive | Potency [6]: inactive | Potency [9]: inactive

COC(=O)c1sccc1S(N)(=O)=O
Potency [1]: inactive | Potency [2]: inactive | Potency [3]: inactive | Potency [4]: inactive | Potency [5]: inactive | Potency [6]: inactive | Potency [7]: inactive | Potency [8]: inactive | Potency [9]: inactive

Nc1nc2ccc(OC(F)(F)F)cc2s1
Potency [1]: 24.5 µM (active) | Potency [2]: inactive | Potency [3]: inactive | Potency [4]: inactive | Potency [5]: 11.9 µM (active) | Potency [6]: inactive | Potency [9]: inactive

CCCc1nc2c(C)cc(-c3nc4ccccc4n3C)cc2n1Cc1ccc(-c2ccccc2C(=O)O)cc1
Potency [1]: 13.8 µM (active) | Potency [2]: inactive | Potency [3]: inactive | Potency [4]: inactive | Potency [5]: inactive | Potency [6]: inactive | Potency [9]: inactive

COc1ccc(-c2cc(C(F)F)nn2-c2ccc(S(N)(=O)=O)cc2)cc1F
Potency [1]: inactive | Potency [2]: inactive | Potency [3]: inactive | Potency [4]: inactive | Potency [5]: inactive | Potency [6]: inactive | Potency [7]: inactive | Potency [8]: inactive

CC(C)COC(=O)COc1cc(Cl)c(Cl)cc1Cl
Potency [10]: inactive | Potency [2]: inactive | Potency [3]: inactive | Potency [4]: inactive | Potency [6]: inactive | Potency [7]: inactive | Potency [8]: inactive

CC(C)(O)c1coc(S(=O)(=O)NC(=O)Nc2c3c(cc4c2CCC4)CCC3)c1
Potency [1]: inactive | Potency [2]: inactive | Potency [3]: inactive | Potency [4]: inactive | Potency [5]: inactive | Potency [6]: inactive | Potency [9]: inactive

Cc1cc([N+](=O)[O-])ccc1N
Potency [10]: 33.9 µM (active) | Potency [4]: inactive | Potency [9]: inactive

CCCCCCCCCCCC(=O)OCC(O)CO (stereo not given)
Potency [10]: inactive | Potency [2]: inactive | Potency [4]: inactive | Potency [5]: inactive | Potency [6]: inactive | Potency [7]: inactive | Potency [8]: inactive

CCN(CC)c1cccc(O)c1
Potency [10]: inactive | Potency [2]: inactive | Potency [3]: inactive | Potency [4]: inactive | Potency [5]: 55.6 µM (active) | Potency [6]: inactive | Potency [7]: inactive | Potency [8]: inactive
